# D2 ag-1 = HTS Assay for Allosteric Agonists of the Human D2 Dopamine Receptor: Primary Screen for Agonists | HEK293 T-REx D2 cells, calcium flux agonist mode | D(2) dopamine receptor (Homo sapiens), P14416 | activation, % at 2 µM | 340,000 tested, 0.53% active;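 active means activation over 3 SD above normal in the single-dose calcium agonist read, cut at about 30% in these data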
# Target sequence (P14416 whole entry, looked up): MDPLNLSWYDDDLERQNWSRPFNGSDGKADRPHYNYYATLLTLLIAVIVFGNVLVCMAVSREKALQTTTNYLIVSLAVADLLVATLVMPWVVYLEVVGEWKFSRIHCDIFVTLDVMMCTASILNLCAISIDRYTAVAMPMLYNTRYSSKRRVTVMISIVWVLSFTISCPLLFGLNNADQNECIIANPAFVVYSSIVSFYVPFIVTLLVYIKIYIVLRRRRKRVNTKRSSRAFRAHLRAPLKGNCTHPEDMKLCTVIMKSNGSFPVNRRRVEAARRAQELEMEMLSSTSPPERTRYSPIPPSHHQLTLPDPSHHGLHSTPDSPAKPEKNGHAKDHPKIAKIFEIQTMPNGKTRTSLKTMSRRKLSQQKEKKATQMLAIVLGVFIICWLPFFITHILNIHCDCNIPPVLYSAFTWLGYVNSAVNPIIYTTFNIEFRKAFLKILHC
#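 HEK293 Trex D2 cells, tetracycline-induced, o/n 30 C 5% CO2; no-wash Ca dye, RT 30–90 min; 10-cycle baseline, 23 nl cpd added, kinetic Ca read 180 s; agonist hits = positive Ca response.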
# D2 ag-2 = Beta-Arrestin HTS for Positive Allosteric Modulators of the Human D2 Dopamine Receptor: Agonists; DiscoveRx PathHunter D2 beta-arrestin, luminescence, 90 min; 100% = 57 uM dopamine signal; activation, % (test concentration not listed); 360,000 tested, 0.084% active; in the data active means activation above about 40%; inconclusive means between about 15% and that limit
#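 Agonist mode: compounds alone added to overnight-plated D2 PathHunter cells for 90 min at 37 C, with 57 uM final dopamine (EC100) defining full response. Beta-arrestin recruitment detected by chemiluminescent reagent, read after 1 h at ambient temperature.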
# D2 PAM-1 = Beta-Arrestin HTS for Positive Allosteric Modulators of the Human D2 Dopamine Receptor: Potentiators | potentiation, % (concentration not given with the values) | AID 624464, 2012 | DiscoveRx D2 beta-arrestin cells, luminescence, 90 min; 100% = 57 uM dopamine signal | D(2) dopamine receptor (Homo sapiens), P14416 | 360,000 tested, 0.23% active; in the data active means potentiation above about 50%; inconclusive means mostly about 30% to 49%
#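 D2 cells co-treated with compound plus 50 nM dopamine (EC20) for 90 min at 37 deg C to detect potentiation. Beta-arrestin recruitment was read as enzyme-fragment luminescence after 1 h at ambient temperature. Full response was set by 57 uM dopamine.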
# D2 antagonist = HTS Assay for Allosteric Antagonists of the Human D2 Dopamine Receptor: Primary Screen for Antagonists; 340,000 tested, 2% active; D(2) dopamine receptor (Homo sapiens), P14416; HEK293 TREx D2 cells, calcium flux, dopamine EC80; AID 485344, 2010; inhibition, % at 10 µM; in the data active means inhibition above about 30%; inactive means below that, where a call was filed
#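 Cells plated overnight at 30 C with tetracycline; no-wash calcium dye, 30–90 min RT; 10 s baseline; compound pinned; 180 s read; EC80 dopamine added; another 180 s read.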
# D2 PAM-2 = HTS Assay for Positive Allosteric Modulators of the Human D2 Dopamine Receptor: Primary Screen for Potentiators | HEK293 T-REx D2, calcium flux, EC20 dopamine potentiation | potentiation, % at 10 µM | 340,000 tested, 0.34% active;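 active means potentiation over 3 SD above the plate norm, cut at about 30% in these data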
#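 Cells plated with tetracycline inducer and held overnight at 30 C; calcium dye loaded 30–90 min at room temperature; baseline taken, compound added and read 180 s; EC20 dopamine then added and read 180 s.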
# D3 arrestin ag = qHTS of D3 Dopamine Receptor Agonist: D3 Dopamine Receptor B-arrestin Agonist Confirmatory Assay | shares compounds with D2 ag-1 | DiscoveRx D3 beta-arrestin cells, luminescence, 90 min | Potency, µM (doses to about 76.9 µM), usual class: activators | 2,300 tested, 4% active; further: nearly all actives have a fitted effect of over 70% in size
# D2 ag-3 = qHTS of D3 Dopamine Receptor Agonist: D2 Dopamine Receptor B-arrestin Agonist Counterscreen. shares compounds with D2 ag-1. Potency, µM (highest dose often 76.9 µM), actives largely listed as activators. 2,300 tested, 5.9% active. DiscoveRx PathHunter D2 beta-arrestin, luminescence, 90 min; response scale: percent relative to full dopamine signal; further: nearly all actives have a fitted effect of over 70% in size
# A number is an active result; . = inactive; ? = inconclusive; / = no result shown; ! = not confirmed by another sample. Sampled rows, rich in hits. Any-hit rate of the full collection: about 2.4%. Unless noted, the call rests on the fitted dose curve; in most records, active means well fitted activation curve with a large enough effect; inconclusive means small, poorly fitted or top-dose-only effect; inactive means flat fitted curve, though single readings scatter.
SMILES,D2 ag-1,D2 ag-2,D2 PAM-1,D2 antagonist,D2 PAM-2,D3 arrestin ag,D2 ag-3
FC(F)(F)c1ccccc1CN1CCCC(N2CCN(c3ccccc3)CC2)C1 (configuration not stated),62.0,.,.,78.4,.,.,.
Cc1ccc(Cn2ncc3c(N4CCN(c5ccc(C)cc5)CC4)ncnc32)cc1,.,.,.,.,.,/,/
CN(Cc1cccs1)C(=O)CCNS(=O)(=O)c1ccc(Br)cc1,.,.,.,.,.,.,.
CCOC(=O)c1sc(NC(=O)CSCc2c(C)noc2C)nc1C,.,.,.,.,.,.,.
Cc1ccc(CN2CCN(c3ccccn3)CC2)s1,.,65.0,67.6,93.6,.,?,0.159µM
CCSc1nc2c(c(=O)[nH]1)C(C(C)C)C(C#N)=C(N)O2 (configuration not stated),45.2,.,.,.,.,.,.
O=C(O)/C=C/C(=O)NCCc1ccccc1,77.9,.,.,60.9,.,.,.
Cc1ccsc1C(=O)N1CCC(CO)(Cc2ccccc2)CC1,.,.,.,.,.,/,/
COc1ccc(NS(=O)(=O)c2ccc3[nH]c(=O)[nH]c3c2)cc1OC,.,.,.,.,.,/,/
COc1cccc(-n2cc(CN(C)Cc3nc(Cc4ccccc4)no3)cn2)c1,.,.,.,.,.,/,/
COc1ccc(-c2c(C#Cc3ccsc3)c3cc(-c4ccc5c(c4)OCCO5)ccc3n2C)cc1,/,.,.,/,/,/,/
O=C1CC(=C2c3ccccc3-c3ccccc32)C(=O)N1CCCCN1CCN(c2ccccc2)CC1,73,.,.,44,.,.,.
N#CCC(=O)NCCCc1ccccc1,41,.,.,.,.,.,.
O=c1cc(CN2CCN(c3ccccn3)CC2)nc2sccn12,54.5,.,.,.,.,.,.
Cc1ccc(OCCN2CCOCC2)cc1C,.,.,.,.,.,/,/
COc1ccc(C2c3ccc4ccccc4c3Oc3ncn(CCCO)c(=N)c32)cc1OC (configuration not stated),/,.,.,/,/,.,.
CCN1CCN(c2ncnc3sc(C)c(-c4ccccc4)c23)CC1,.,?,.,.,/,.,17.8µM
N=c1c2c(n(Cc3ccc(F)cc3)c3c1CCC3)CCC2,.,.,.,.,.,/,/
N#CC1(NC(=O)CN2CCc3ccccc3C2)CCCC1,.,.,.,.,.,.,.
COc1cccc(-n2cc(CN(C)Cc3nc(Cc4cccc(F)c4)no3)cn2)c1,.,.,.,.,.,.,.
O=C(CN1CCN(c2ccccn2)CC1)Nc1cccc(S(=O)(=O)N2CCCC2)c1,60,.,.,60,.,?,28µM
O=C(c1ccco1)N1CCN(C/C=C/c2ccccc2)CC1,89,41,?,.,.,?,?
CCN(CC(=O)Nc1c(F)cccc1F)C(=O)c1cccc(S(=O)(=O)N2CCN(c3ccccc3)CC2)c1,.,.,.,.,.,/,/
O=C(COC(=O)c1ccc(CNS(=O)(=O)c2ccc(F)c(Cl)c2)cc1)NCC1CCCCC1,68.9,.,.,.,.,.,.
COc1ccc(N2CCN(Cc3nc(N)nc(Nc4ccccc4OC)n3)CC2)cc1,.,.,.,.,.,/,/
SMILES,D2 ag-1,D2 ag-2,D2 PAM-1,D2 antagonist,D2 PAM-2,D3 arrestin ag,D2 ag-3
Cc1ccc(-c2cn(-c3ccccc3)c(SCC(N)=O)n2)cc1C,.,.,.,.,.,/,/
COc1ccc(C(=O)C(CCCCC(CN(C)C)C(=O)c2ccc(OC)cc2)CN(C)C)cc1 (configuration not stated),/,.,.,/,/,/,/
CCC(C)c1ccc(OCC(=O)Nc2cccc(C(=O)Nc3ccc(C(=O)O)cc3)c2)cc1 (configuration not stated),64.0,.,.,.,.,.,.
Cc1cc(NC(=O)CSCC(=O)Nc2cc(C(F)(F)F)ccc2N2CCCC2)no1,.,.,.,.,.,/,/
O=C(O)c1n[nH]c2c1CCCCC2,.,.,.,.,.,/,/
CC1CCN(CCc2nc3cc(NC(=O)Nc4ccccc4)ccc3n2C)CC1,.,.,.,.,.,/,/
O=C(Nc1ccccc1C(F)(F)F)c1ccccc1Br,/,.,.,/,/,/,/
CNc1cncc(-c2ccccc2NC(C)=O)n1,/,.,.,/,/,/,/
Cc1cc(C)cc(OC2CCCCC2NS(=O)(=O)c2ccccc2)c1 (configuration not stated),.,.,.,36.2,.,.,.
CN1CCN(C(=S)NC(=O)c2ccc(Cl)cc2)CC1,.,.,.,.,.,/,/
CCn1c(N2CCN(S(=O)(=O)c3ccccc3C(F)(F)F)CC2)nc2ccccc21,.,?,.,.,.,12.6µM,?
COc1ccccc1N1CCN(Cc2cccs2)CC1,.,.,.,82.9,.,.,.
CC1(C)NC(=O)N(CC(=O)N2CCN(S(=O)(=O)c3cc(Cl)ccc3Cl)CC2)C1=O,/,.,.,/,.,.,.
COc1ccc(O)c(CN2CCCC(N3CCN(c4ccccc4OC)CC3)C2)c1 (configuration not stated),.,.,.,.,.,/,/
COc1ccc2cc(C(=O)C3CCCN(Cc4cnc(N5CCOCC5)s4)C3)ccc2c1 (configuration not stated),36.1,.,.,.,.,.,.
CCCCC1CCCC12NC(=O)NC2=O (configuration not stated),.,.,.,.,.,/,/
O=C(NCc1ccco1)c1sc(=S)n2c1[nH]c(=O)c1ccccc12,.,.,.,.,.,.,.
CCC(C(=O)N1CCN(Cc2ccc3c(c2)OCO3)CC1)n1c(=O)[nH]c2ccccc2c1=O (configuration not stated),46,.,.,.,.,.,.
Cc1ccc(NC(=S)N2CCN(c3ccccn3)CC2)c(C)c1,34.1,.,.,30.9,.,.,.
COC(=O)C1CCN(Cc2nnc(-c3ccccc3)o2)CC1,45.0,?,.,65.6,.,3.98µM,.
C=CCn1c(SCCCC)nc(O)cc1=O,.,.,.,31!,.,.,.

# From PubChem BioAssay
